The text below walks through data of PubChem BioAssay (NCATS).

Test [1] in a line: Cell Viability - HUV-EC-C (AID 542).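 Also: cells exposed to compound for 40 hours; % is scaled to controls: 0 for no effect and ±100 for the full control effect; nearly all actives have a fitted effect of over 35% in size.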 The method, boiled down:
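Decrease in cellular ATP, quantified by luciferase luminescence, reflects toxicity in normal human vascular endothelial HUV-EC-C cells given compound for 40 hr in complete culture medium. Values are AC50s from concentration-response curves.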

A short description of test [2]: Cell Viability - SH-SY5Y (AID 544).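 Also: cells exposed to compound for 40 hours; nearly all actives have a fitted effect of over 55% in size.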 Also: potency is read from the fitted curve at half-maximal effect.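 As to viability change, negative = cytotoxic: 0% = DMSO alone and -100% = 100 µM tamoxifen.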 The note with it: SH-SY5Y neuroblastoma cell viability; viability change, negative = cytotoxic: at 92.2 µM (top of the series). In a few lines:
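Cytotoxicity is scored as a concentration-dependent fall in intracellular ATP in human SH-SY5Y cells treated 40 hr in complete culture medium. Potency is expressed as AC50 from a Hill equation fit.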

Test [3] is described as follows: Cell Viability - Renal Proximal Tubule (AID 545).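 Also: cells exposed to compound for 40 hours; 0% = DMSO only and -100% = 100 µM tamoxifen; nearly all actives have a fitted effect of over 40% in size.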 In a few lines: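 Rat kidney proximal tubule cells, freshly isolated; 1000 cells/well, 5 hr settle, compound 40 hr 37 °C. CellTiter-Glo 20 min RT, luminescence read. AC50 by standard Hill fit.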
Test [4] is described as follows: Cell Viability - Mesenchymal (AID 546).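 Also: cells exposed to compound for 40 hours before reading; 0% = DMSO only and -100% = 100 µM tamoxifen.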 The method, boiled down: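 Human kidney mesenchymal cells from normal renal glomeruli, 1000 cells/well, rested 5 hr at 37 °C, then treated 40 hr at 37 °C in complete medium. Cellular ATP read by CellTiter-Glo luminescence; AC50 from Hill-equation fits.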
Test [5] is described as follows: Cell Viability - LYMP1-003 - Assay at 40 hr (AID 964). Also: % is scaled to controls: 0 for no effect and ±100 for the full control effect; nearly all actives have a fitted effect of over 60% in size. The method, boiled down:
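This qHTS cytotoxicity screen treats human lymphoblastoid cells (LYMP1-003) with compounds for 40 hr and quantifies cellular ATP via luciferase luminescence.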

Test [6] in a line: Cell Viability - LYMP2-011 (AID 969).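 Also: 0% = DMSO only and full inhibition = 92 µM tetraoctylammonium bromide; nearly all actives have a fitted effect of over 60% in size.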 In a few lines:
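Acute toxicity is scored as a concentration-dependent drop in intracellular ATP of a human lymphoblastoid line after 24 hr treatment. Values are AC50s modeled with the Hill equation.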

Test [7] can be described thus: Cell Viability - LYMP2-002 (AID 977).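 Also: compound exposure lasted 24 h at 37 °C; plate controls were DMSO only for no effect and 92 µM tetraoctylammonium bromide for full effect.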 The method, boiled down: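 Human lymphoblastoid LYMP2-002 cells, 2500 per well, exposed to compounds for 24 h at 37 C in complete medium; viability read as intracellular ATP by CellTiter-Glo luminescence, AC50 from Hill fits.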
Test [8] in a line: Cell Viability - LYMP2-010 (AID 981). Also: % is scaled to controls: 0 for no effect and ±100 for the full control effect; nearly all actives have a fitted effect of over 55% in size. The method, boiled down:
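Acute toxicity is scored as a concentration-dependent loss of cellular ATP in human lymphoblastoid cells after 24 hr compound exposure in complete medium. Tetraoctylammonium bromide is the positive control.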

A short description of test [9]: Cell Viability - LYMP2-012 (AID 982).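 Also: cellular ATP by luciferase luminescence where a drop means cytotoxicity; cells exposed to compound for one day before reading; 0% = DMSO only and full loss = 92 µM tetraoctylammonium bromide; nearly all actives have a fitted effect of over 55% in size.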
Test [10] addresses Retinoic acid receptor RXR-alpha (Homo sapiens) (UniProt P19793). In words: qHTS assay for small molecule agonists of retinoid X receptor alpha signaling (AID 588544; calls by dose curve;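 also: 0% = DMSO basal wells and 100% = reference agonist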). On the technique in general: In qHTS, concentration-response curves come from the screen itself.
The target of test [11] is Thyroid hormone receptor beta (Homo sapiens) (UniProt P10828). Nature of the test: qHTS assay for small molecule agonists of thyroid hormone receptor beta signaling (AID 588545; calls by dose curve). The method, boiled down: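 Agonist-mode beta-lactamase reporter assay, HEK 293 cells, 2% charcoal/dextran FBS; cells plated 4 hrs, compound 18 hrs at 37 C, CCF4 2 hrs RT. Normalized to 10 nM T3 (100%) and DMSO (0%); Hill fit gives EC50, efficacy.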
Chain of Thyroid hormone receptor beta (Homo sapiens) (P10828 whole entry, looked up): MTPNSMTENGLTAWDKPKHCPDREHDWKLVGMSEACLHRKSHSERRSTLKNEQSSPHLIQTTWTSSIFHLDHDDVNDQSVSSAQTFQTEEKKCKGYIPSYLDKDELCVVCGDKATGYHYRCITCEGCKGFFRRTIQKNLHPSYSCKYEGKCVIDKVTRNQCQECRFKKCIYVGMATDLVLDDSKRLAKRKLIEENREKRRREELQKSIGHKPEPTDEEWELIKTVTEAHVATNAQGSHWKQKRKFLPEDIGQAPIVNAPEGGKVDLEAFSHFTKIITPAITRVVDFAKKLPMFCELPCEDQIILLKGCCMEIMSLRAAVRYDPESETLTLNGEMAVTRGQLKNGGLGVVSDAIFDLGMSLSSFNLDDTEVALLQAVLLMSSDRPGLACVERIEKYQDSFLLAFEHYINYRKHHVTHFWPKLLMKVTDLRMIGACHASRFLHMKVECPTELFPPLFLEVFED

Test [12] addresses Retinoic acid receptor RXR-alpha (Homo sapiens) (UniProt P19793). Nature of the test: qHTS assay for small molecule antagonists of retinoid X receptor alpha signaling (AID 588546; active = well fitted inhibition curve with a large enough effect in the signal ratio, with a control signal flat, not every such curve was filed as active; the % refers to the signal ratio; also: % is scaled to controls: 0 for no effect and ±100 for the full control effect). The note with it: HEK293T RXRa-UAS-bla, beta-lactamase ratio, antagonist mode. In a few lines: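 Beta-lactamase reporter inhibition, read as CCF4 fluorescence ratio (ex 405, em 460/530 nm) after 2 h at RT. HEK293T UAS-bla cells, 2500/well, were stimulated with 9-cis-RA at 500 or 100 nM final alongside test compound for 18 h at 37 C.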

Test [13] concerns the target Thyroid hormone receptor beta (Homo sapiens) (UniProt P10828). In words: qHTS assay for small molecule antagonists of thyroid hormone receptor beta signaling (AID 588547; active = well fitted inhibition curve with a large enough effect in the signal ratio, with a control signal flat, not every such curve was filed as active; the % refers to the signal ratio;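 also: cells stimulated with 0.4 nM T3 agonist during compound exposure; % is scaled to controls: 0 for no effect and ±100 for the full control effect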). The conditions noted are these: TR-UAS-bla HEK293, beta-lactamase ratio, antagonist mode, 18 h. In a few lines: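 TR-UAS-bla GripTite HEK293 cells in 2% charcoal/dextran FBS medium; compounds 0.59 nM to 92 uM with T3 at 0.4nM final, 18 h at 37 C. Beta-lactamase read by CCF4 fluorescence (460/530 nm); Hill fits gave IC50 and efficacy.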

A short description of test [14]: qHTS assay for small molecule disruptors of the mitochondrial membrane potential - 1 hr assay (AID 651754; calls by dose curve; also: nearly all actives have a fitted effect of over 35% in size; also: potency is read from the fitted curve at half-maximal effect). The method, boiled down:
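Steps: seed HepG2 cells and let attach overnight; pin-transfer compound or vehicle; incubate 1 hr at 37C; add Mito-MPS dye for 30 min; read two-channel fluorescence for monomer and aggregate forms.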

Test [15] is described as follows: qHTS assay for environmental chemicals that activate the Aryl hydrocarbon Receptor (AhR) signaling pathway (AID 651777). Also: nearly all actives have a fitted effect of over 15% in size. Also: potency is read from the fitted curve at half-maximal effect. As to activation: % of control where 0% means no effect. The conditions noted are these: 1A2-DRE human hepatoma cells, luciferase, 24 h; activation: stronger effect = higher value. In a few lines: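 Quantitative HTS in stably transfected human liver-derived cells whose luciferase gene sits downstream of the CYP1A2 promoter and dioxin response element. After 24 hr exposure at 37 C, One-Glo luminescence was measured.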

Test [16] is described as follows: qHTS assay for small molecule agonists of the antioxidant response element (ARE) signaling pathway measured by Nrf2-dependant transcriptional activity (AID 720636; active = well fitted curve in the direction sought with a large enough effect in the repeat runs; an effect the other way counts as inactive or inconclusive; also: % of control where 0% means no effect). The method, boiled down:
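Quantitative HTS format in HepG2 cells stably expressing an ARE-luciferase reporter; 16 hr compound treatment at 37 C, luciferase signal detected with ONE-Glo.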

Test [17] in a line: qHTS assay for small molecule antagonists of the retinoid-related orphan receptor gamma (ROR-gamma) signaling pathway - cell viability counter screen (AID 720652; active = well fitted curve in the direction sought with a large enough effect in the repeat runs; an effect the other way counts as inactive or inconclusive;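 also: CHO reporter cells with doxycycline-induced ROR-gamma expression; compound exposure lasted 16 hr before ATP read; % is scaled to controls: 0 for no effect and ±100 for the full control effect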). In a few lines:
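Cytotoxicity is quantified via intracellular ATP (CellTiter-Glo luminescence) in doxycycline-induced CHO ROR response element-luciferase reporter cells treated with compound for 16 hr at 37 C, 5% CO2.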

Test [18] has as its target Nuclear receptor subfamily 1 group I member 2 (Rattus norvegicus) (UniProt Q9R1A7). In words: qHTS assay for small molecule activators of the rat pregnane X receptor (rPXR) signaling pathway (AID 651751; call rule not given here; also: 0% is about no effect). The note with it: rPXR reporter cells, luciferase (One-Glo), 24 h.
Test [19] is described as follows: qHTS assay for small molecule activators of the human pregnane X receptor (PXR) signaling pathway (AID 720659; call rule not given here; also: 0% is about no effect).
Test [20] concerns the target Peroxisome proliferator-activated receptor delta (Homo sapiens) (UniProt Q03181). Nature of the test: qHTS assay for small molecule agonists of peroxisome proliferator-activated receptor delta signaling (AID 588534; calls by dose curve;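 also: 0% = DMSO basal wells and 100% = positive control agonist at 10 µM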). In a few lines: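 Reporter cells were plated and held 5 hrs at 37 C before compounds were added. After 18 hrs at 37 C, CCF4 dye was loaded for 2 hrs at RT and fluorescence measured.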

Where “and” joins values, the source holds several entries; their conditions need not be identical. Equal entries are not always repeated. Values without a mark were called inactive. Records with an inconclusive call do not appear. Calls of active or inactive are those of the source. Unless noted, calls follow the shape of the dose curve; as a rule, active = well fitted curve in the direction sought with a large enough effect; inconclusive = small, poorly fitted or top-dose-only effect, or another doubt; inactive = no such curve, though single readings can be large; an effect the other way counts as inactive or inconclusive.

Chain of Nuclear receptor subfamily 1 group I member 2 (Rattus norvegicus) (Q9R1A7 whole entry, looked up): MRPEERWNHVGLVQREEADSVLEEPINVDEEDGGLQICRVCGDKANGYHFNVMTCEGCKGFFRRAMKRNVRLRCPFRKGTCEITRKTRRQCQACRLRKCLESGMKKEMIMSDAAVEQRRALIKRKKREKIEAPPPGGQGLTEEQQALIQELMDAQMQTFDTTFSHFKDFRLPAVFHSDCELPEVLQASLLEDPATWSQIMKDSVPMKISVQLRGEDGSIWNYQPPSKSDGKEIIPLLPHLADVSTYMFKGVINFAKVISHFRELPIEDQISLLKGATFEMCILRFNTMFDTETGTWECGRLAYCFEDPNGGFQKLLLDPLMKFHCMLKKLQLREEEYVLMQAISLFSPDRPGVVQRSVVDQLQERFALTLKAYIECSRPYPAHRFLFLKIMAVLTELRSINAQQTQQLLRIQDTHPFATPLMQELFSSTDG
Chain of Retinoic acid receptor RXR-alpha (Homo sapiens) (P19793 whole entry, looked up): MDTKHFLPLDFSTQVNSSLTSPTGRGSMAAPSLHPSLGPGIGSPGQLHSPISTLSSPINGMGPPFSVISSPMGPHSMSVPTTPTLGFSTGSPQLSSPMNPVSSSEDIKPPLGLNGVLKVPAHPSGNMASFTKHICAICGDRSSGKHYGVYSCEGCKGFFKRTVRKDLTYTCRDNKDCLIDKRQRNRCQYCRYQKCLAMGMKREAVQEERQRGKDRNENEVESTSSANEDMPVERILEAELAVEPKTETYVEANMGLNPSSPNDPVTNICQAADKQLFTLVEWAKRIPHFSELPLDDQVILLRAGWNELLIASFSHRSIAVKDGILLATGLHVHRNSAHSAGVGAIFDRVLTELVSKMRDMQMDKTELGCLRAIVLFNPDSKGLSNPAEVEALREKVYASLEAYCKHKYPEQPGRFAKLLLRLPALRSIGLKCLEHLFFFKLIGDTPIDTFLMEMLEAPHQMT
Chain of Peroxisome proliferator-activated receptor delta (Homo sapiens) (Q03181 whole entry, looked up): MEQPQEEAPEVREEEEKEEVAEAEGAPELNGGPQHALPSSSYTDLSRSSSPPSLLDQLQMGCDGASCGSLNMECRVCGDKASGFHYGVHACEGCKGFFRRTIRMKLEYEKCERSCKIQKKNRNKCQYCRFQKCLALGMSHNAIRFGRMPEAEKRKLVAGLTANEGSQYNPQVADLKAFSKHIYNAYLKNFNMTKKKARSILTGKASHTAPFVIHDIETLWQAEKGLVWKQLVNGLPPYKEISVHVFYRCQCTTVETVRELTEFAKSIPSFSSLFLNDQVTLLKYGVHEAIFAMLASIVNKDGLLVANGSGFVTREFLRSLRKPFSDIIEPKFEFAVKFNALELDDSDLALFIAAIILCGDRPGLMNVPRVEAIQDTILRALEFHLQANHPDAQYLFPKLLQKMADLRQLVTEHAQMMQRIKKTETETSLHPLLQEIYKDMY

For the compound `CCCC[N+](=O)[O-]`, the Potency entry in test [1], in test [2], in test [4], in test [5], in [6] and in test [7] was “inactive” in each case. Also, the Potency entry in [8], in test [9], in test [11], in test [14], in test [16] and in test [17] was “inactive” each time. Further, the outcome in test [3], in test [10] and in test [19] was inactive. Moreover, the figures for the max response in test [12] and in test [18] were -6.25% and 1.76%, respectively. Besides, the activity change % (negative = inhibition) in test [13] was 2.77%. The activation in [15] is 0.218%.
In the case of `COC(C)(C)C`, the Potency entry in test [1], in test [2], in [4], in test [5], in [6] and in [7] was “inactive” in each case. The Potency result in test [8], in test [9], in test [11], in test [14], in [16] and in test [17] was “inactive” each time. Besides, the compound was called inactive in test [3], in [20] and in test [19]. The max response in test [12] was 6.43%; in test [18], 3.77%. Further, the activation in test [15] was -1.78%.
Take `COP(=S)(OC)SCn1nnc2ccccc2c1=O`: the Potency entry in test [1], in test [4], in [5], in [6], in [7] and in test [8] was “inactive” throughout. The Potency entry in test [9], in test [11], in test [16] and in test [17] was “inactive” throughout. Moreover, in [2], the Potency was 15.8 µM (active). For the same compound, the compound was classed as inactive in test [3] and in test [20]. In addition, the max response in [18] is 0.903% and 4.17%.
With `CCOC(=O)CC(SP(=O)(OC)OC)C(=O)OCC` (stereo not drawn), the outcome in [3], in test [20], in [10] and in [19] was inactive. Also, the Potency result in test [4], in test [5], in [6], in [7], in [8] and in test [9] was “inactive” throughout. Besides, the Potency entry in test [11], in test [14], in test [16] and in test [17] was “inactive” each time. The max response is -24.2% and 2.64% in test [12]; -7.84% and -3.31% in [18]. Besides, the activity change % (negative = inhibition) in [13] is -9.27% and -19.3%.
Regarding `CC(C)[N+](=O)[O-]`, the Potency entry in test [1], in [2], in [5], in [6], in test [7] and in test [8] was “inactive” each time. The Potency entry in test [9], in test [11] and in [16] was “inactive” in each case. For the same compound, the call in test [3], in [10] and in test [19] was inactive. Moreover, the max response in test [12] was 14.3%; in test [18] it was 1.27%. The activity change % (negative = inhibition) in test [13] was 5.36%. In test [15], the activation is 0.897%.
Take `Oc1c(Cl)c(Cl)cc(Cl)c1Cl`: the Potency result in [1], in test [4], in test [5], in [6], in [7] and in test [8] was “inactive” throughout. The Potency result in test [9] and in test [16] was “inactive” throughout. Also, the compound was called inactive in test [20], in [10] and in test [19]. The values for the max response in [12] and in [18] were -10.3% and -8.76%, respectively. Besides, in test [13], the activity change % (negative = inhibition) is 23.1%. The Potency in test [14] is 42.2 µM (active). Besides, in [15], the activation was 0.522%.
As for `O=[N+]([O-])c1cc(Cl)c(Cl)c(Cl)c1`, the Potency result in test [1], in test [2], in test [4], in [5], in [7] and in test [8] was “inactive” in each case. The Potency result in test [9], in test [11], in test [14], in [16] and in [17] was “inactive” each time. The compound was called inactive in [3], in test [20], in test [10] and in test [19]. Besides, the values for the max response in test [12] and in test [18] were -5.05% and -3.17%, respectively. Moreover, the activation in test [15] was 0.049%.
As to `Nc1ncc([N+](=O)[O-])s1`, the Potency entry in test [1], in [2], in test [4], in test [5], in test [6] and in test [7] was “inactive” throughout. Further, the Potency result in test [8], in [9], in test [11], in test [16] and in test [17] was “inactive” each time. For the same compound, the compound was called inactive in test [3], in [20], in test [10] and in test [19]. Also, the max response in test [12] was 20%; in [18] it was -6.92%. Moreover, in [13], the activity change % (negative = inhibition) was -7.23%. Also, the activation in test [15] is 1.78%.
As for `Cc1cc(N=Nc2ccccc2C)ccc1N`, the Potency result in test [1], in test [6] and in [8] was “inactive” in each case. In [20], the call was inactive. Also, the max response in test [12] is -17.1%. The activity change % (negative = inhibition) in [13] was -2.95% and 5.44%. Also, in test [15], the Potency was 44.7 µM (active).
As for `CCCCC(CC)COC(=O)c1ccc(C(=O)OCC(CC)CCCC)c(C(=O)OCC(CC)CCCC)c1` (stereo not drawn), the Potency entry in [1], in test [2], in test [4], in test [5], in test [6] and in test [7] was “inactive” in each case. Also, the Potency entry in test [8], in [9], in test [11], in test [16] and in [17] was “inactive” each time. For the same compound, the result in test [3], in test [20], in test [10] and in test [19] was inactive. Further, the max response was 5.41% in test [12] and 0.711% in [18]. Also, the activation in [15] was -0.0808%.
Regarding `Clc1ccccc1`, the Potency entry in test [1], in test [2], in [4], in test [6], in test [7] and in [8] was “inactive” throughout. The Potency entry in [9], in [11], in test [14], in [16] and in test [17] was “inactive” throughout. In addition, the compound was classed as inactive in [20] and in test [19]. Besides, the values for the max response in test [12] and in [18] were -2.2% and -2.96%, respectively. Moreover, the activation in test [15] is -0.0364%.
